The values below come from PubChem BioAssay.

Several values for one entry are separate records, joined by “and”; a condition that tells them apart may be missing. Identical values can stand only once. More than one record can exist for a structure, and the calls need not agree. Activity calls are given as the source filed them. Unless noted, the rule behind the calls is not given here.

Broadly, the viability is a read-out of living cells in per cent, often relative to untreated cells. Broadly, the inhibition is the drop in the measured response relative to a control, in per cent.

Assay [1] is described as follows: liver-stage malaria parasite growth inhibition, primary screen, cell-based, HepG2, luciferase luminescence, HepG2 viability (AID 624349; in the data active = parasite load remaining mostly below about 12%, no sharp cut-off; inactive = mostly above about 10%;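 note: 100% = mean of DMSO negative control wells on the same plate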). To be noted: P. berghei liver stage in HepG2, luciferase luminescence, concentration not given here; parasite load remaining: stronger effect = lower value; viability: measured here: HepG2 viability without parasites.
The nature of assay [2]: Cy5 fluorescence interference with SSB-bound oligo, artefact control for HCV NS3 helicase inhibitor project, biochemical, NIH Clinical Collection, E. coli SSB (AID 743268).
The subject of assay [3] is Hepatitis C virus NS3 helicase. The assay can be described thus: HCV NS3 helicase inhibitors, primary screen, biochemical, fluorescence polarization, NIH Clinical Collection (AID 743270). To be noted: NS3 helicase binding to Cy5-dT15 DNA, stronger effect = higher value, concentration not given here. In general terms: In fluorescence polarisation assays a small probe gives low polarisation when free and higher when bound to something large.

Assay [4] deals with Single-stranded DNA-binding protein (Escherichia coli (strain K12)) (UniProt P0AGE0). The assay can be described thus: E. coli SSB displacement from DNA, counter-screen for HCV NS3 helicase inhibitor project, biochemical, fluorescence polarization, NIH Clinical Collection (AID 743271; in the data active = inhibition above about 28%). To be noted: stronger effect = higher value, concentration not given here. Background: A counterscreen serves to expose hits that act by an unwanted route or on another target.

A short description of assay [5]: fluorescence interference in NS3h assay format, artefact control for HCV NS3 helicase inhibitor project, biochemical, NIH Clinical Collection (AID 743272).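 Note: HCV NS3 helicase with a Cy5 labelled single stranded DNA probe.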 As to conditions: fluorescence interference counterscreen, stronger effect = lower value.
The nature of assay [6]: stimulators of nuclear beta-catenin in C2C12, primary screen, imaging, WNT3A-conditioned medium, mouse C2C12, NPC library (AID 1117326; in the data active = nuclear beta-catenin stimulation mostly above about 4.2%, no sharp cut-off; inactive = mostly below about 10%). As to conditions: stronger effect = higher value.
A short description of assay [7]: stimulators of insulin release from INS-1E, primary screen, cell-based, 5 mM glucose, NPC library (AID 1117329;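 active = compound raises insulin release from rat beta cells at 5 mM glucose, no numeric limit stated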). As to conditions: rat INS-1E insulin secretion, at 10 µM, stronger effect = higher value.
A short description of assay [8]: growth inhibition of GSK3B-pretreated HCT116 cells – cell-based, CellTiter-Glo, 0.2 to 20 µM (AID 1117336;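 active = compounds lowering colon cancer cell viability after pretreatment blocking the GSK3B kinase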). To be noted: HCT116 viability after GSK3B inhibitor, at 20 µM, stronger effect = higher value. In general terms: Cellular ATP, detected with luciferase, serves as a proxy for viable cell number.
Assay [9] can be described thus: inhibition of endothelial tube formation, primary screen, imaging, VEGF stimulated, CD31 staining, tube area, NPC library (AID 1117340;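 active = compound that reduces growth-factor-driven endothelial tube area in a mixed cell culture, no cutoff stated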). To be noted: VEGF-stimulated ADSC/ECFC co-culture, at 10 µM, stronger effect = higher value.
The nature of assay [10]: glucagon-like peptide 1 release enhancers, primary assay, NCI-H716 cell line, NPC library (AID 1117341;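 active = compound raises GLP1 secretion from the human gut endocrine cells, with no numeric limit stated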). As to conditions: NCI-H716 cells, at 10 µM, stronger effect = higher value.
A short description of assay [11]: HCT116 colon cancer cell growth inhibition, primary screen, CellTiter-Glo luminescence, NPC library (AID 1117342;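 active = compounds that lower survival of HCT116 colon cancer cells in the luminescence readout, no numeric limit stated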). As to conditions: at 20 µM (top of the series).
Assay [12] in a line: CellTiter-Glo luminescent readout of SW480 viability loss, NPC library primary (AID 1117343;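 active = compounds that lower viability of the colon cancer cells in the luminescence readout, with no numeric limit stated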). To be noted: CellTiter-Glo luminescence; at 20 µM (top of the series).
Assay [13] can be described thus: decreased DLD-1 cellular survival, CellTiter-Glo luminescent readout, NPC compound collection, primary HTS (AID 1117346;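 active = compounds that lower survival of DLD-1 colon cancer cells in the luminescence readout, no cutoff given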). As to conditions: DLD-1 viability, CellTiter-Glo luminescence; at 20 µM (top of the series).
In assay [14] the test system is Neuropilin-2 / VEGF-C interaction (human). The assay can be described thus: inhibitors of NRP2–VEGF-C binding, biochemical, microplate binding format, z-score (AID 743281). To be noted: microplate NRP2/VEGF-C binding assay; stronger effect = lower value.
Assay [15] concerns Hepatitis C virus NS3 helicase. The assay can be described thus: HCV NS3 helicase inhibitors, primary screen, biochemical, fluorescence polarization, LOPAC1280 library (AID 687035; in the data active = inhibition above about 37%). To be noted: Purified HCV NS3 helicase, Cy5-dT15 ssDNA binding fluorescence polarization; stronger effect = higher value; concentration not given here.
Assay [16] can be described thus: Cy5 fluorescence quenching or enhancement artefacts, artefact control for HCV NS3 helicase inhibitor project, biochemical, LOPAC1280 (AID 687037). As to conditions: Cy5-DNA-NS3h complex fluorescence interference counterscreen.

As for `CC(N)C12CC3CC(CC(C3)C1)C2` (centres undefined), the parasite load remaining in assay [1] was 59.2% (inactive) and 69.6% (inactive) and 54.8% (inactive). Besides, the viability in assay [1] is 94.8% and 97.2% and 73%. Further, the fluorescence ratio in [2] was 1.02 (inactive); in assay [5] it was 1.03 (inactive). For the same compound, the inhibition in assay [3] was -2.27% (inactive); in assay [4] it was 1.81% (inactive). The nuclear beta-catenin stimulation in assay [6] (at 10 µM) is 1.8% (inactive); in assay [6] (stimulation, at 2 µM) it was 0.3%. Also, the insulin secretion stimulation in assay [7] is 11% (inactive). The viability decrease in assay [8] was -3.4% (inactive). Also, the tube area decrease in assay [9] was 15.2% (inactive). Besides, the GLP1 secretion stimulation in assay [10] is -0.1% (inactive). The inhibition of viability in assay [11] was 7.6% (inactive). Also, the results for the viability decrease (inhibition) in [12] and in [13] were 60.8% (active) and 6.65% (inactive), respectively.

Turning to `Nc1nc(F)nc2c1ncn2[C@@H]1O[C@H](CO)[C@@H](O)[C@@H]1O`, the parasite load remaining in assay [1] was 18.4% (inactive). The viability in [1] was determined as 114%. In addition, the fluorescence ratio in assay [2] was 1.01 (inactive); in [5] it was 1.02 (inactive). Further, the inhibition in assay [3] was 1.36% (inactive); in assay [4], -2.76% (inactive). The nuclear beta-catenin stimulation is 0.3% (inactive) in assay [6] (at 10 µM) and 2.3% in assay [6] (stimulation, at 2 µM). Besides, in assay [7], the insulin secretion stimulation is -0.6% (inactive). Moreover, in assay [8], the viability decrease is 12.6% (active). Besides, the tube area decrease in assay [9] was 106% (active). Also, the GLP1 secretion stimulation in [10] was -2% (inactive). Also, the inhibition of viability in [11] was 38% (inactive). Also, the viability decrease (inhibition) in assay [12] is 17.2% (inactive); in [13] it was 19.4% (inactive).

For `CCOc1cc(CC(=O)N[C@@H](CC(C)C)c2ccccc2N2CCCCC2)ccc1C(=O)O`, in assay [1], the parasite load remaining was 85.6% (inactive) and 16.6% (inactive) and 98.7% (inactive). For the same compound, the viability in [1] is 77.8% and 183% and 76.2%. The fluorescence ratio in assay [2] and in [5] was 1.02 (inactive) each time. Moreover, the inhibition in assay [3] is 5.94% (inactive); in [4], 2.21% (inactive). Moreover, in [14], the z-score was -0.286 (inactive). Also, the nuclear beta-catenin stimulation in assay [6] (at 10 µM) is -1.5% (inactive); in [6] (stimulation, at 2 µM) it was 0.2%. In [7], the insulin secretion stimulation was 43.9% (active). The viability decrease in [8] is 70.5% (active). Further, in assay [9], the tube area decrease is -11.3% (inactive). The GLP1 secretion stimulation in [10] was 0.5% (inactive). Besides, in assay [11], the inhibition of viability was 29.7% (inactive). For the same compound, the viability decrease (inhibition) is 68.3% (active) in [12] and 33.3% (inactive) in [13].

`CC(=O)[C@]1(O)Cc2c(O)c3c(c(O)c2[C@@H](O[C@H]2C[C@H](N)[C@H](O)[C@H](C)O2)C1)C(=O)c1ccccc1C3=O`: in [1], the parasite load remaining was -0.405% (inactive) and 0.045% (active). In assay [1], the viability is 2.19% and 69.5%. In addition, the inhibition was -1% (inactive) in assay [15], 0.4% (inactive) in [3] and 14.5% (inactive) in [4]. The fluorescence ratio (interference) in assay [16] was 0.8 (active). Moreover, the values for the fluorescence ratio in assay [2] and in assay [5] were 0.31 (active) and 0.67 (active), respectively. Also, the z-score in assay [14] is 1.07 (inactive). In addition, the nuclear beta-catenin stimulation in [6] (at 10 µM) was 18.6% (active); in assay [6] (stimulation, at 2 µM), 94.8%. For the same compound, in assay [7], the insulin secretion stimulation was -1.8% (inactive). Besides, in assay [8], the viability decrease was 84% (active). In addition, the tube area decrease in [9] is 85.6% (active). Also, the GLP1 secretion stimulation in assay [10] is -0.2% (inactive). Also, the inhibition of viability in [11] is 68.9% (active). Besides, the viability decrease (inhibition) in [12] is 84.7% (active); in [13] it was 85.5% (active).

Take `C[C@@H]1C[C@H]2[C@@H]3C[C@H](F)C4=CC(=O)C(Cl)=C[C@]4(C)[C@@]3(F)[C@@H](O)C[C@]2(C)[C@@]1(O)C(=O)CO`: in [1], the parasite load remaining is 117% (inactive). Also, the viability in assay [1] came to 79.4%. In addition, the fluorescence ratio in assay [2] is 1 (inactive); in [5] it was 0.96 (inactive). Moreover, the inhibition is 6.73% (inactive) in assay [3] and 7.6% (inactive) in assay [4]. Besides, the nuclear beta-catenin stimulation in [6] (at 10 µM) was 1.5% (inactive); in [6] (stimulation, at 2 µM) it was 1.3%. Also, in assay [7], the insulin secretion stimulation is -0.6% (inactive). Further, the viability decrease in [8] is 6.2% (inactive). Besides, the tube area decrease in assay [9] was -1.8% (inactive). Also, in assay [10], the GLP1 secretion stimulation was 4.6% (inactive). In assay [11], the inhibition of viability is 33.1% (inactive). Also, the viability decrease (inhibition) is 12% (inactive) in [12] and 8.3% (inactive) in [13].
